The record followed here is PubChem BioAssay (NCATS).

Inconclusive results are not listed. For some assays here: Results with a measured potency or affinity are listed apart. Activity calls are given as the source filed them.

For assay [1] the following is noted: Ebola virus entry assay, green channel fluorescence.
The conditions of assay [2]: Ebola virus entry assay, blue channel fluorescence.
For assay [3] the following is noted: Ebola virus entry assay, reporter ratio channel; AC50: Channel type: primary unless noted; outcome: Channel type: primary unless noted.
The conditions of assay [4]: Ebola virus entry assay, blue channel (ratio component).
The conditions of assay [5]: Ebola virus entry cell assay, ratio channel.
The conditions of assay [6]: Ebola virus entry reporter assay, green channel fluorescence.
The nature of assay [7]: High-throughput drug toxicity screening in the BPDCN cell line Gen2.2 (AID 1224824).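 Also: cells exposed to compounds for 48 h before reading.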 Conditions: Gen2.2 BPDCN cells; at 45.8 µM (top of the series). The method, boiled down:
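Gen2.2 cells (500/well) in phenol red-free RPMI with 10% FBS were exposed to compounds for 48 h at 37 °C, 5% CO2. Viability was read by CellTiter-Glo luminescence and normalized to DMSO (100%) and 9.2 uM bortezomib (0%).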

The nature of assay [8]: qHTS assay for measurement of the activity of small molecule inhibitors on Zika virus induced Caspase-3 activity in human iPSC derived neural progenitor cells (hNPCs) (AID 1224857; active = well fitted curve in the direction sought with a large enough effect; an effect the other way counts as inactive or inconclusive; also: % of control where 0% means no effect; nearly all actives have a fitted effect of over 65% in size). The settings on record: hNPCs ZIKV-induced caspase-3/7, Caspase-Glo luminescence, 6 h; series mostly up to 45.7 µM. The method, boiled down: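 Human iPSC-derived neural progenitor cells pretreated 1 hr with compounds, then infected with Zika virus (2 FFU/cell) for 6 hours at 37 C. Caspase-3/7 measured by Caspase-Glo luminescence; % inhibition calculated from induction scaled to uninfected (0%) and infected (100%) wells.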

A short description of assay [9]: qHTS assay for measurement of the activity of small molecule inhibitors on Zika virus induced Caspase-3 activity in human astrocytoma cells (AID 1224859; active = well fitted curve in the direction sought with a large enough effect; an effect the other way counts as inactive or inconclusive;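 also: plate controls were ZIKV-infected untreated cells for no effect and uninfected cells for full effect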). The settings on record: SNB-19 ZIKV-induced caspase-3/7, luminescence, 6 h; series mostly up to 45.7 µM. In outline: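 SNB-19 astrocytoma cells, 250/well, pretreated 1 h with compounds, then Zika virus at 2 FFU/cell for 6 h at 37 C; Caspase-Glo 3/7 luminescence after 30 min; percent inhibition normalised to uninfected and infected controls.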

Assay [10] is described as follows: qHTS assay to identify small molecule inhibitors of chordoma cells - UCH-1 (AID 1259355; active = well fitted curve in the direction sought with a large enough effect; an effect the other way counts as inactive or inconclusive; also: % is scaled to controls: 0 for no effect and ±100 for the full control effect; nearly all actives have a fitted effect of over 55% in size). Conditions: UCH-1 chordoma viability, CellTiter-Glo, 48 h, combination; series mostly up to 46.1 µM. In outline: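 800 cells/well, overnight attach; compounds pinned at 15 concs, then auranofin/camptothecin/doxorubicin/rubitecan/topotecan combo added; 48hr 37 C, 5% CO2; CellTiter-Glo, 30min RT, luminescence.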

The nature of assay [11]: qHTS assay to identify small molecule inhibitors of chordoma cells - UCH-2 (AID 1259356; active = well fitted curve in the direction sought with a large enough effect; an effect the other way counts as inactive or inconclusive; also: % is scaled to controls: 0 for no effect and ±100 for the full control effect). Conditions: UCH-2 chordoma viability, CellTiter-Glo ATP luminescence, 48 h; series mostly up to 46.1 µM.
The nature of assay [12]: qHTS Screen of the MIPE 4.0 Collection Against Ewings Sarcoma (TC71) (AID 1259253; active = well fitted curve in the direction sought with a large enough effect; an effect the other way counts as inactive or inconclusive;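 also: 100% = DMSO-treated cells and 0% = medium-only wells without cells; nearly all actives have a fitted effect of over 40% in size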). Conditions: TC71 Ewing sarcoma viability, CellTiter-Glo, 48 h; series mostly up to 45.8 µM. The method, boiled down:
(§1)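 CellTiter-Glo luminescence after 48 h compound exposure (titration) gave viability; percent activity used DMSO-treated cells as no inhibition and medium-only wells as full inhibition. Cells grown in RPMI/5% FBS, dosed 4 h post-seeding.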

A short description of assay [13]: qHTS Screen of the MIPE 4.0 Collection Against Ewings Sarcoma (EW8) (AID 1259255; active = well fitted curve in the direction sought with a large enough effect; an effect the other way counts as inactive or inconclusive;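 also: 100% = DMSO-treated cells and 0% = medium-only wells without cells; nearly all actives have a fitted effect of over 35% in size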). The settings on record: EW8 Ewing sarcoma viability, CellTiter-Glo, 48 h; series mostly up to 45.8 µM. In outline: as §1
Assay [14] can be described thus: Immunotoxin (HA22) sensitization/mitigation study. Vehicle arm (PBS) (AID 1159510). Also: potency is read from the fitted curve at half-maximal effect. The settings on record: cancer cells viability with PBS vehicle (HA22 study); series mostly up to 46.1 µM.
The nature of assay [15]: Immunotoxin (SS1P) sensitization/mitigation study. Vehicle arm (DMEM) (AID 1159513). Also: potency is read from the fitted curve at half-maximal effect. The settings on record: cell viability with vehicle (DMEM); series mostly up to 46.1 µM.

Take `Nc1nc(=S)c2[nH]cnc2[nH]1`: the outcome in [1], in assay [2], in assay [3], in assay [4] and in assay [5] was inactive.

Take `Nc1nc2c(ncn2COCCO)c(=O)[nH]1`: the compound was classed as inactive in [1], in [2], in [3], in assay [4] and in assay [5].

For the compound `CN(C/C=C/C#CC(C)(C)C)Cc1cccc2ccccc12`, the outcome in [1], in [2], in assay [6] and in assay [5] was inactive. The AC50 in assay [3] was 35.5 µM (active).

Take `NNCCc1ccccc1`: the compound was classed as inactive in assay [1], in [2], in [3], in [4] and in assay [5].

Take `CNS(=O)(=O)CCc1ccc2[nH]cc(C3CCN(C)CC3)c2c1`: the result in assay [1], in [2], in assay [3], in assay [4] and in assay [5] was inactive.

In the case of `CC(C)C1CCC(C(=O)N[C@H](Cc2ccccc2)C(=O)O)CC1` (stereo partly specified), the outcome in assay [1], in assay [2], in assay [3], in assay [4] and in assay [5] was inactive.

With `C[n+]1ccccc1/C=N/O`, the call in assay [1], in assay [2], in assay [3], in assay [4] and in [5] was inactive.

As for `NCC1(CC(=O)O)CCCCC1`, the compound was called inactive in assay [1], in assay [2], in assay [3], in [4], in assay [5] and in [9]. The cell viability, % of control (lower = more cytotoxic) in assay [7] stood at 114%. Moreover, the Potency result in [8], in [10] and in [11] was “inactive” throughout.

On to `N[C@@H]1CONC1=O`, for which the compound was classed as inactive in assay [1], in assay [2], in assay [3], in assay [4] and in [5].

Consider `COC(c1ccccc1)(c1ccccc1)[C@H](Oc1nc(C)cc(C)n1)C(=O)O`, for which the compound was called inactive in [1], in [2], in [3], in [4] and in assay [5].

Turning to `CN1CCN(C(=O)O[C@H]2c3nccnc3C(=O)N2c2ccc(Cl)cn2)CC1`, the compound was called inactive in assay [1], in [2], in assay [3], in assay [4], in assay [5] and in [9]. Also, the cell viability, % of control (lower = more cytotoxic) in assay [7] came out at 126%. The Potency result in assay [12], in [13], in assay [10] and in assay [11] was “inactive” throughout.

Turning to `C#Cc1cccc(Nc2ncnc3cc(OCCOC)c(OCCOC)cc23)c1`, the outcome in assay [1], in assay [3], in [4] and in [6] was inactive. In addition, the AC50 in assay [5] was 8.91 µM (active). For the same compound, the Potency in assay [14] is 16.6 µM (active); in assay [15], 4.69 µM (active).

For the compound `CCC(C)(C)C(=O)O[C@H]1C[C@@H](C)C=C2C=C[C@H](C)[C@H](CC[C@@H]3C[C@@H](O)CC(=O)O3)[C@H]21`, the call in assay [1], in [4], in assay [6] and in assay [5] was inactive. In assay [3], the AC50 was 7.08 µM (active). In assay [15], the Potency is 7.1 µM (active).

`CC(C)c1c(C(=O)Nc2ccccc2)c(-c2ccccc2)c(-c2ccc(F)cc2)n1CC[C@@H](O)C[C@@H](O)CC(=O)O`: the result in [1], in assay [3], in assay [4], in assay [6] and in assay [5] was inactive.

As to `Cc1ccc(C)c(OCCCC(C)(C)C(=O)O)c1`, the compound was classed as inactive in assay [1], in [2], in assay [3], in [6] and in assay [5].

Take `Nc1cccc2c1CN(C1CCC(=O)NC1=O)C2=O` (stereo unspecified): the compound was called inactive in [1], in [3], in assay [4], in [6] and in assay [5]. For the same compound, the Potency entry in assay [14] and in assay [15] was “inactive” in each case.

For `NC1[C@H]2CN(c3nc4c(cc3F)c(=O)c(C(=O)O)cn4-c3ccc(F)cc3F)C[C@@H]12` (stereo partly specified), the compound was classed as inactive in assay [1], in assay [2], in [3], in assay [6] and in assay [5].

`CCC1=C[C@@H]2CN(C1)Cc1c([nH]c3ccccc13)[C@@](C(=O)OC)(c1cc3c(cc1OC)N(C)[C@H]1[C@@](O)(C(=O)OC)[C@H](OC(C)=O)[C@]4(CC)C=CCN5CC[C@]31[C@@H]54)C2`: the compound was classed as inactive in assay [1] and in assay [4]. Moreover, the outcome in assay [3] was “inactive [Channel type: confirmation]”. For the same compound, the AC50 in [5] is 0.282 µM (active).

Take `C[C@@H]1CC(=O)NN=C1c1ccc(NN=C(C#N)C#N)cc1`: the call in [1], in assay [3] and in assay [4] was inactive.

For the compound `CCN1/C(=C/C=C/c2sc3ccccc3[n+]2CC)Sc2ccccc21`, the result in [1] and in assay [3] was inactive.

Turning to `CCOC(=O)C1=C(C)NC(C)=C(C(=O)OC)C1c1cccc(Cl)c1Cl` (stereo unspecified), the result in assay [1], in assay [3], in [4] and in [5] was inactive.

Turning to `Cc1nc(N)nc(N)c1-c1ccc(Cl)c(Cl)c1`, the call in [1] was inactive. Further, in assay [3], the AC50 was 28.2 µM (active).

On to `Cc1nccn1CC1CCc2c(c3ccccc3n2C)C1=O` (stereo unspecified), for which the call in [1], in assay [2], in [6] and in [5] was inactive. For the same compound, the AC50 in assay [3] is 22.4 µM (active).

With `CC[C@@H](CO)NC(=O)[C@@H]1C=C2c3cccc4c3c(cn4C)C[C@H]2N(C)C1`, the result in [1], in [2], in assay [3] and in [5] was inactive.

Regarding `CC(C)NCC(O)COc1cccc2[nH]ccc12` (stereo unspecified), the call in [1], in assay [2] and in assay [5] was inactive. Besides, in assay [3], the AC50 is 39.8 µM (active).

With `Cc1ccc(S(=O)(=O)NC(=O)NN2CCCCCC2)cc1`, the result in assay [1], in assay [3], in [4] and in assay [5] was inactive.

Consider `CCCCOCCOCCOCc1cc2c(cc1CCC)OCO2`, for which the outcome in assay [1], in assay [3] and in assay [4] was inactive.

On to `CC(C)Oc1ccc2c(=O)c(-c3ccccc3)coc2c1`, for which the result in assay [1], in assay [3] and in [4] was inactive.

Regarding `C=C[C@H]1CN2CC[C@H]1C[C@@H]2[C@@H](O)c1ccnc2ccc(OC)cc12`, the outcome in assay [1], in [2], in assay [6] and in assay [5] was inactive. In [3], the concentration at half-maximal activity (AC50) was 35.5 µM (active).

On to `COc1c(C)c2c(c(O)c1C/C=C(\C)CCC(=O)OCCN1CCOCC1)C(=O)OC2`, for which the compound was called inactive in assay [1], in [3] and in [4]. Moreover, in [5], the AC50 was 3.98 µM (active).

As to `O=[N+]([O-])c1ccc(O)c2ncccc12`, the compound was classed as inactive in [1]. Moreover, the AC50 in [3] is 28.2 µM (active).

In the case of `CCn1cc(C(=O)O)c(=O)c2cc(F)c(N3CCNCC3)cc21`, the compound was called inactive in assay [1], in assay [2], in [3], in [6] and in assay [5].

For the compound `Cc1cccc(C)c1OCC(C)N` (stereo unspecified), the compound was called inactive in assay [1], in [3], in assay [4] and in [5].

`Cc1ccc2c(n1)Oc1ccc(C(C)C(=O)OCC(=O)N(C)C)cc1C2` (stereo unspecified): the outcome in [1] and in [3] was inactive.
